BoNT F protease: inhibitors of Botulinum neurotoxin F light chain protease; 360,000 tested, 0.22% active; Multiplex microsphere protease cleavage assay, flow cytometry; inhibition, % at 10 µM; in the data active means inhibition above about 35%, passing the limit was not always enough; inconclusive means no clear call, values can overlap the other calls; further: plate controls were buffer without enzyme for full effect and enzyme alone for no effect
Anthrax LF prot: blocks Bacillus anthracis lethal factor protease; AID 588501; 360,000 tested, 0.12% active; P15917; inhibition, % at 10 µM; multiplex microsphere protease cleavage assay, LF; further: plate controls were buffer without enzyme for full effect and enzyme alone for no effect
BoNT-A LC inh2: BoNT A light chain protease inhibition | multiplex microsphere protease substrate cleavage, flow cytometry | inhibition, % at 10 µM | 360,000 tested, 0.17% active | AID 588499; further: plate controls were buffer without enzyme for full effect and enzyme alone for no effect
SARS 3CLpro inh: SARS-CoV 3CLpro protease inhibition. P0C6X7. recombinant SARS-CoV 3CLpro, quenched FRET peptide cleavage. inhibition, % at 6 µM. 290,000 tested, 0.14% active. AID 1706; in the data active means inhibition above about 12%
Autofluor counter: flagged as autofluorescent in microsphere protease counterscreen; compound autofluorescence counterscreen, microsphere flow cytometry; active compounds read high; fluorescence intensity (test concentration not listed); 360,000 tested, 3.1% active; AID 624483; in the data active means fluorescence intensity above about 16000; inconclusive means no clear call, values can overlap the other calls
The depositor's hits bear a star. Most compounds without a hit are left out; they make up all but 3.5% or so of the library. Unless noted, no stated cut-off is given here; in the data, active means inhibition above about 30%; inconclusive means no clear call, values can overlap the other calls; inactive means below that.

Results for Cc1c(N=C/C=C2\N(C)c3ccccc3C2(C)C)c(=O)n(-c2ccccc2)n1C ?
BoNT F protease: 7; Anthrax LF prot: -6; BoNT-A LC inh2: 0; SARS 3CLpro inh: 2; Autofluor counter: 8872

Results for CCOC(=O)C1CCCN(C(=O)c2cc(COc3ccc(C)nc3)on2)C1 (centres undefined) ?
BoNT F protease: 4; Anthrax LF prot: 0; BoNT-A LC inh2: 2; SARS 3CLpro inh: -5; Autofluor counter: 5533

Results for CCC(=NCCCN(CC)CC)c1c(O)n(C2CCCCC2)c(=O)[nH]c1=O ?
BoNT F protease: -3; Anthrax LF prot: 0; BoNT-A LC inh2: -3; SARS 3CLpro inh: -2; Autofluor counter: 25763*

How did Cc1ccc2nc(C3CCN(C(=O)c4ccco4)CC3)[nH]c2c1 do in these assays?
BoNT F protease: -1; Anthrax LF prot: -2; BoNT-A LC inh2: 0; SARS 3CLpro inh: -5; Autofluor counter: 23117*

What do the screens show for `Nc1c(-c2cccs2)cnn1-c1nc(-c2ccc(Cl)cc2Cl)cs1`?
BoNT F protease: -4; Anthrax LF prot: -3; BoNT-A LC inh2: inconclusive; SARS 3CLpro inh: -6; Autofluor counter: 23441*

How did CCOC(=O)CC(=O)Nc1ccc(C(=O)OCC)cc1 do in these assays?
BoNT F protease: inconclusive; Anthrax LF prot: -4; BoNT-A LC inh2: 0; SARS 3CLpro inh: -1; Autofluor counter: 4186

How did COc1ccc(-c2c(NC(C)=O)n(C)c3ccccc3c2=O)cc1 do in these assays?
BoNT F protease: 17; Anthrax LF prot: -14; BoNT-A LC inh2: inconclusive; SARS 3CLpro inh: 0; Autofluor counter: 16417*

What do the screens show for `CC(C)CCNC(=O)CSc1nc2ccccc2c(=O)[nH]1`?
BoNT F protease: -6; Anthrax LF prot: -4; BoNT-A LC inh2: -3; SARS 3CLpro inh: 0; Autofluor counter: 17172*

How did CCCCNC(=O)C1CCN(C(=O)C2CCN(S(=O)(=O)c3ccc(C)cc3)CC2)CC1 do in these assays?
BoNT F protease: -1; Anthrax LF prot: -1; BoNT-A LC inh2: -2; SARS 3CLpro inh: -2; Autofluor counter: 5740

What do the screens show for `COc1ccc(-c2c(C)oc3ccc(C)cc23)cc1`?
BoNT F protease: -3; Anthrax LF prot: -9; BoNT-A LC inh2: -2; SARS 3CLpro inh: 3; Autofluor counter: 23892*

Results for O=C(Nc1c[nH]c(=O)[nH]c1=O)c1ccc2c(c1)C(=O)N(c1cccc([N+](=O)[O-])c1)C2=O ?
BoNT F protease: 4; Anthrax LF prot: -4; BoNT-A LC inh2: 0; SARS 3CLpro inh: -5; Autofluor counter: 5147

Results for O=C(C[n+]1cc(Br)cc2ccccc21)c1ccc(Cl)cc1 ?
BoNT F protease: 32; Anthrax LF prot: 20; BoNT-A LC inh2: 104*; SARS 3CLpro inh: -2; Autofluor counter: 6803

Results for O=C(Nc1ccon1)c1cccc(S(=O)(=O)N2CCCC2)c1 ?
BoNT F protease: -2; Anthrax LF prot: 4; BoNT-A LC inh2: 0; SARS 3CLpro inh: -2; Autofluor counter: 19894*

What do the screens show for `O=C(C/C=N/OCc1c(Cl)cccc1Cl)c1ccccc1`?
BoNT F protease: -7; Anthrax LF prot: -5; BoNT-A LC inh2: -4; SARS 3CLpro inh: 4; Autofluor counter: 23991*

How did O=C(Nc1cccc(Cl)c1)c1csc(-c2ccccc2)n1 do in these assays?
BoNT F protease: -12; Anthrax LF prot: 5; BoNT-A LC inh2: -3; SARS 3CLpro inh: 8; Autofluor counter: 11878

Results for Cc1ccc(C)c(NC(=O)CSc2nnc(-c3ccco3)o2)c1 ?
BoNT F protease: -3; Anthrax LF prot: 1; BoNT-A LC inh2: 0; SARS 3CLpro inh: 5; Autofluor counter: 3391

What do the screens show for `CN(C)S(=O)(=O)c1cccc(C(=O)NC2CCSc3ccccc32)c1` (centres undefined)?
BoNT F protease: -5; Anthrax LF prot: -2; BoNT-A LC inh2: -2; SARS 3CLpro inh: -3; Autofluor counter: 5333

How did Cc1ccc(-c2noc(CN(C(=O)C34CC5CC(CC(C5)C3)C4)C(C)C)n2)cc1 do in these assays?
BoNT F protease: -2; Anthrax LF prot: -3; BoNT-A LC inh2: 0; SARS 3CLpro inh: 3; Autofluor counter: 22906*

Results for O=C(C(Cl)Cl)N1CCN(Cc2ccc3c(c2)OCO3)CC1 ?
BoNT F protease: inconclusive; Anthrax LF prot: 17; BoNT-A LC inh2: -4; SARS 3CLpro inh: -3; Autofluor counter: 3817

What do the screens show for `CCn1c(SCc2cc(=O)[nH]c3ccccc23)nc2c1c(=O)n(C)c(=O)n2C`?
BoNT F protease: -9; Anthrax LF prot: -2; BoNT-A LC inh2: -4; SARS 3CLpro inh: 5; Autofluor counter: 24332*

What do the screens show for `CCOC(=O)C1=C(C)NC(=O)NC1`?
BoNT F protease: -24; Anthrax LF prot: -5; BoNT-A LC inh2: -1; SARS 3CLpro inh: -3; Autofluor counter: 2716

Results for O=C(Nc1ccon1)C(Sc1ccccc1)c1ccccc1 (centres undefined) ?
BoNT F protease: 1; Anthrax LF prot: -3; BoNT-A LC inh2: inconclusive; SARS 3CLpro inh: -4; Autofluor counter: 23273*

How did Cc1ccc(C(=O)N2CCN(C(=O)C3CCCO3)CC2)cc1 (centres undefined) do in these assays?
BoNT F protease: -5; Anthrax LF prot: -3; BoNT-A LC inh2: 0; Autofluor counter: 4041

How did O=C(CNS(=O)(=O)c1ccc(C(=O)N2CCOCC2)cc1)N1CCOCC1 do in these assays?
BoNT F protease: -6; Anthrax LF prot: 4; BoNT-A LC inh2: 1; SARS 3CLpro inh: -4; Autofluor counter: 3857

Results for COc1cc(OC)c(OC)cc1CNc1cc(C)ccc1OC ?
BoNT F protease: -12; Anthrax LF prot: -5; BoNT-A LC inh2: -2; SARS 3CLpro inh: 2; Autofluor counter: 11305

Results for C/C(=N\O)c1ccc(Cl)cc1Cl ?
BoNT F protease: -8; Anthrax LF prot: -4; BoNT-A LC inh2: 0; SARS 3CLpro inh: 1; Autofluor counter: 4459

What do the screens show for `Cc1ccc2[nH]cc(C(=O)CN3CCN(c4ccccn4)CC3)c2c1`?
BoNT F protease: 0; Anthrax LF prot: -1; BoNT-A LC inh2: 1; SARS 3CLpro inh: -2; Autofluor counter: 3676

What do the screens show for `CC(C)OC(=O)c1cc2c(ccn2-c2ccc(F)cc2)n1CC(=O)N1CCN(C(=O)c2ccco2)CC1`?
BoNT F protease: -10; Anthrax LF prot: -16; BoNT-A LC inh2: 0; SARS 3CLpro inh: 3; Autofluor counter: 6403

Results for CCCCn1ccnc1C(=O)c1cccc(S(=O)(=O)N2CC(C)CC(C)C2)c1 (centres undefined) ?
BoNT F protease: -4; Anthrax LF prot: -8; BoNT-A LC inh2: 0; SARS 3CLpro inh: 7; Autofluor counter: 16271*

How did CC(=O)Nc1ccc(S(=O)(=O)c2c(N)n(CCN3CCOCC3)c3nc4ccccc4nc23)cc1 do in these assays?
BoNT F protease: 4; Anthrax LF prot: 2; BoNT-A LC inh2: 2; SARS 3CLpro inh: 0; Autofluor counter: 3539

How did CN(Cc1ccccc1)c1ncnc2c1cnn2-c1ccccc1 do in these assays?
BoNT F protease: 5; Anthrax LF prot: -2; BoNT-A LC inh2: 4; SARS 3CLpro inh: 1; Autofluor counter: 22100*
